Source: PubChem BioAssay (NCATS)
Results filed as inconclusive are left out. Active and inactive are the calls of the source. The call rests on the fitted dose curve; in most records, active means well fitted curve in the direction sought with a large enough effect; inconclusive means small, poorly fitted or top-dose-only effect, or another doubt; inactive means no such curve, though single readings can be large; an effect the other way counts as inactive or inconclusive.

Tests used:
[1] = molecular target: Metallo-beta-lactamase type 2 (Klebsiella pneumoniae) (UniProt C7C422); experiment: qHTS to identify inhibitors of the New Delhi Metallo-beta-lactamase (NDM): assay validation screen against the NCATS LOPAC Collection (AID 1794843); further: series mostly up to about 38 µM
Chain of Metallo-beta-lactamase type 2 (Klebsiella pneumoniae) (C7C422 whole entry, looked up): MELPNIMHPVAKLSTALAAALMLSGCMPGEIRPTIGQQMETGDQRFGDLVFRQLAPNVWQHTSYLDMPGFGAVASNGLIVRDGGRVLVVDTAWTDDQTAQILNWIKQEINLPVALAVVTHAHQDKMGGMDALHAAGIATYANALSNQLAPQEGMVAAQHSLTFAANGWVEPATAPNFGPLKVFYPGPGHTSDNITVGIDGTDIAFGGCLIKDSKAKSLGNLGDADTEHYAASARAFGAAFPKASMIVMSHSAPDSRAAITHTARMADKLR
Procedure, shortened: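 Absorbance at 485 nm from nitrocefin turnover (50 uM solution added), read at plateau, gives the read-out. Compounds in DMSO were incubated first with 2 nM final NDM-1 in pH 7.0 HEPES buffer containing 1 uM ZnSO4 and 0.01% Tween20.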

[2] = molecular target: Phospholipid hydroperoxide glutathione peroxidase GPX4 (Homo sapiens) (UniProt P36969); experiment: Primary qHTS Assay for Inhibitors of Recombinant Selenoprotein Glutathione Peroxidase 4 (GPX4) (AID 1845192); further: nearly all actives have a fitted effect of over 65% in size
Chain of Phospholipid hydroperoxide glutathione peroxidase GPX4 (Homo sapiens) (P36969 whole entry, looked up): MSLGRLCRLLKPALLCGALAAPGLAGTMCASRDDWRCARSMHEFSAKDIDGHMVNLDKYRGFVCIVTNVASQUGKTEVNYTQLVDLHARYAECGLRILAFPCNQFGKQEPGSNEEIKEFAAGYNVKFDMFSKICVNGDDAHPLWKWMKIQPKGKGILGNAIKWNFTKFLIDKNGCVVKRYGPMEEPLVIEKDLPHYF
Procedure, shortened: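 GR-coupled readout: 100 nM GR, 1 mM GSH, 0.5 mM NADPH; NADPH fluorescence (ex 340/em 450 nm) read at t=0 and after 15 min RT. GPX4 200 nM, preincubated 30 min with compound; substrate 0.5 mM CHP.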

[3] = molecular target: Luciferin 4-monooxygenase (Photinus pyralis) (UniProt P08659); experiment: Primary firefly luciferase (FLuc) qHTS assay for identification of artifact compounds. (AID 1845220); conditions: outcome: dose series up to 54.1 µM; further: nearly all actives have a fitted effect of over 60% in size
Procedure, shortened: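 In this counter-screen for luciferase artifacts, test compounds met substrate (10 uM each luciferin and ATP) before 10 nM enzyme started the reaction. Light output was measured 5 min later.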

[4] = Primary fluorescence-based thiol-reactive (MSTI) qHTS assay for identification of artifact compounds. (AID 1845221);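 further: series mostly up to about 54 µM; thiol-reactive compounds lower the probe fluorescence signal; nearly all actives have a fitted effect of over 65% in size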
Procedure, shortened: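 Thiol-reactive compounds detected by quenching of 4 uM MSTI fluorescence (525/598 nm) after 1 h room-temperature dark incubation in PBS pH 7.4, 2% DMSO. qHTS titration; percent inhibition Hill-fitted against Acetyl-MSTI/MSTI controls.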

[5] = system: Nanoluciferase (engineered Oplophorus gracilirostris luciferase); experiment: Primary Nanoluciferase (NLuc) qHTS assay for identification of artifact compounds. (AID 1845222);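 further: NLuc secreted into diluted conditioned medium of S16 cells; series mostly up to about 54 µM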
Procedure, shortened: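 Using secreted nanoluciferase in S16 culture medium (0.22 um filtered, 1:55 dilution), compounds were preincubated 15 min at RT. Signal was generated with Nano-Glo reagent (1:100) over 5 min.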

[6] = Primary redox qHTS assay for identification of artifact compounds. (AID 1845223)
Procedure, shortened: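 Amplex Red (25 uM) and HRP (250 mU/mL) in HBSS, with compounds for 15 min, then 250 uM DTT for 30 min, room temperature, dark. Fluorescence 525/598 nm read; normalized to DMSO and 10 uM DA3003; Hill fit.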

[7] = Quantitative High-Throughput drug screen in 47 multiple myeloma cell lines against the NCATS MIPE library collection: FR4_PLB cell viability assay (AID 1918924; further: nearly all actives have a fitted effect of over 35% in size; further: potency means the concentration at half of the fitted maximal effect)
Procedure, shortened: (§1)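 CellTiter-Glo luminescence (ATP) after 48 h compound exposure, 37C/5% CO2; 500 cells/well; MIPE 4.0 approved/investigational drugs pinned in; DMSO = 100%, media only = 0% viability.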

[8] = Quantitative High-Throughput drug screen in 47 multiple myeloma cell lines against the NCATS MIPE library collection: EJM_DSMZ cell viability assay (AID 1918926; further: nearly all actives have a fitted effect of over 30% in size; further: potency means the concentration at half of the fitted maximal effect)
Procedure, shortened: as §1

[9] = Quantitative High-Throughput drug screen in 47 multiple myeloma cell lines against the NCATS MIPE library collection: AMO1_DSMZ cell viability assay (AID 1918927; further: nearly all actives have a fitted effect of over 30% in size; further: potency means the concentration at half of the fitted maximal effect)
Procedure, shortened: as §1

[10] = Quantitative High-Throughput drug screen in 47 multiple myeloma cell lines against the NCATS MIPE library collection: ARP1_JJKsccF8 cell viability assay (AID 1918928; further: nearly all actives have a fitted effect of over 40% in size; further: potency means the concentration at half of the fitted maximal effect)
Procedure, shortened: (§2)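 ATP readout (CellTiter-Glo), 48 h drug incubation, 37 °C/5% CO2, 500 cells per well; normalisation to DMSO (100%) and media-only (0%) controls.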

[11] = Quantitative High-Throughput drug screen in 47 multiple myeloma cell lines against the NCATS MIPE library collection: Karpas620_DSMZ cell viability assay (AID 1918959); further: nearly all actives have a fitted effect of over 30% in size; further: potency means the concentration at half of the fitted maximal effect
Procedure, shortened: as §1

[12] = Quantitative High-Throughput drug screen in 47 multiple myeloma cell lines against the NCATS MIPE library collection: KMM1_JCRB cell viability assay (AID 1918960); further: nearly all actives have a fitted effect of over 30% in size; further: potency means the concentration at half of the fitted maximal effect
Procedure, shortened: as §2

[13] = Quantitative High-Throughput drug screen in 47 multiple myeloma cell lines against the NCATS MIPE library collection: KHM11_PLB cell viability assay (AID 1918962); further: nearly all actives have a fitted effect of over 35% in size; further: potency means the concentration at half of the fitted maximal effect
Procedure, shortened: as §1

[14] = Quantitative High-Throughput drug screen in 47 multiple myeloma cell lines against the NCATS MIPE library collection: JIM3_ECACC cell viability assay (AID 1918963; further: nearly all actives have a fitted effect of over 35% in size; further: potency means the concentration at half of the fitted maximal effect)
Procedure, shortened: as §1

[15] = Quantitative High-Throughput drug screen in 47 multiple myeloma cell lines against the NCATS MIPE library collection: JIM1_ECACC cell viability assay (AID 1918964; further: potency means the concentration at half of the fitted maximal effect)
Procedure, shortened: as §1

[16] = Quantitative High-Throughput drug screen in 47 multiple myeloma cell lines against the NCATS MIPE library collection: INA6_PLB cell viability assay (AID 1918965; further: nearly all actives have a fitted effect of over 55% in size; further: potency means the concentration at half of the fitted maximal effect)
Procedure, shortened: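 Myeloma cells (500 per well) were exposed to MIPE 4.0 compounds by pin transfer and incubated 48 hours at 37C, 5% CO2. Viability was read as ATP by CellTiter-Glo luminescence, normalised to DMSO (100%) and media-only (0%) wells.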

[17] = Quantitative High-Throughput drug screen in 47 multiple myeloma cell lines against the NCATS MIPE library collection: H1112_PLB cell viability assay (AID 1918967; further: nearly all actives have a fitted effect of over 30% in size; further: potency means the concentration at half of the fitted maximal effect)
Procedure, shortened: as §1

[18] = molecular target: Glutathione peroxidase 1 (Homo sapiens) (UniProt P07203); experiment: Primary qHTS Assay for Inhibitors of Recombinant Selenoprotein Glutathione Peroxidase 1 (GPX1) (AID 1845191); further: nearly all actives have a fitted effect of over 65% in size
Chain of Glutathione peroxidase 1 (Homo sapiens) (P07203 whole entry, looked up): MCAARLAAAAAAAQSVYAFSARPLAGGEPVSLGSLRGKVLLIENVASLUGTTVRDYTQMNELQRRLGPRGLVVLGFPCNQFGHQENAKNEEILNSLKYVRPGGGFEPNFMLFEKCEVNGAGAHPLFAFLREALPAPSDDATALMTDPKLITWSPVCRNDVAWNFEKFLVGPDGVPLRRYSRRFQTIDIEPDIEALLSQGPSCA
Procedure, shortened: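 Recombinant GPX1 (10 nM final) was preincubated with compound for 30 min at room temperature, then reacted with 1 mM GSH, 0.5 mM CHP, 0.5 mM NADPH and 100 nM glutathione reductase; NADPH fluorescence (340/450 nm) was read at 0 and 15 min.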

[19] = Quantitative High-Throughput drug screen in 47 multiple myeloma cell lines against the NCATS MIPE library collection: Delta47_JCRB cell viability assay (AID 1918925; further: nearly all actives have a fitted effect of over 45% in size; further: potency means the concentration at half of the fitted maximal effect)
Procedure, shortened: as §1

[20] = Quantitative High-Throughput drug screen in 47 multiple myeloma cell lines against the NCATS MIPE library collection: ARD_JJKsccE7 cell viability assay (AID 1918929; further: potency means the concentration at half of the fitted maximal effect)
Procedure, shortened: as §1

Measured: Potency

O=C(c1ccc(F)cc1)C1CCN(CCn2c(=O)[nH]c3ccccc3c2=O)CC1
active: [16] 20.9 µM
not listed: [18] | [19] | [20]
inactive: all other assays above

Clc1ccc(C(c2ccccc2Cl)C(Cl)Cl)cc1 (configuration not stated)
inactive: [1] | [18] | [2] | [11] | [17]
active: [9] 1.87 µM | [14] 20.9 µM

NC12CC3CC(CC(C3)C1)C2
active: [19] 16.6 µM | [16] 26.4 µM
inactive: [1] | [2] | [7]

O=c1[nH]cc(F)c(=O)[nH]1
active: [10] 1.87 µM | [12] 10.5 µM | [14] 20.9 µM | [16] 5.26 µM
inactive: [1] | [18] | [2] | [8] | [11] | [17]

CC1COc2c(N3CCN(C)CC3)c(F)cc3c(=O)c(C(=O)O)cn1c23 (configuration not stated)
inactive: [1] | [2] | [19] | [8] | [10] | [20] | [11] | [13] | [14] | [15] | [17]

CCc1cccc2c3c([nH]c12)C(CC)(CC(=O)O)OCC3 (configuration not stated)
not listed: [3] | [4] | [5] | [6] | [7] | [14] | [15] | [18]
inactive: all other assays above

CN(C)CCCN1c2ccccc2CCc2ccc(Cl)cc21
inactive: [1] | [2]
active: [7] 1.18 µM | [19] 1.18 µM | [8] 0.264 µM | [9] 1.05 µM | [20] 8.33 µM | [11] 16.6 µM | [12] 11.8 µM | [13] 3.32 µM | [15] 9.35 µM | [17] 0.833 µM

NC(=O)OCC(COC(N)=O)c1ccccc1
inactive: [1] | [2] | [19] | [8] | [9] | [10] | [11] | [12] | [13] | [16] | [17]

COc1cc2nc(N(C)CCCNC(=O)C3CCCO3)nc(N)c2cc1OC (configuration not stated)
inactive: [1] | [18] | [8] | [11] | [12] | [13] | [14] | [17]

CC(C)NCC(O)c1ccc(O)c(O)c1 (configuration not stated)
inactive: [1] | [18] | [2] | [13] | [17]
active: [8] 14.8 µM | [9] 5.26 µM | [11] 14.8 µM | [12] 2.64 µM | [15] 13.2 µM

COc1ccc2[nH]cc(CCNC(C)=O)c2c1
inactive: [1] | [18] | [2] | [8] | [11] | [12] | [17]
active: [9] 0.235 µM | [15] 0.0074 µM

Cn1cnc2c1c(=O)[nH]c(=O)n2C
inactive: [1] | [2]
active: [19] 14.8 µM | [8] 20.9 µM | [9] 9.35 µM | [10] 14.8 µM | [20] 7.43 µM | [11] 7.43 µM | [12] 7.43 µM | [14] 16.6 µM | [15] 4.69 µM | [16] 7.43 µM | [17] 18.7 µM

Cn1ccc2cc3c(cc21)CCN3C(=O)Nc1cccnc1
active: [9] 23.5 µM | [16] 14.8 µM | [17] 20.9 µM
inactive: [1] | [18] | [2] | [8] | [10] | [11]

CN1CCN(C2=Nc3cc(Cl)ccc3Nc3ccccc32)CC1
active: [19] 20.9 µM | [12] 16.6 µM
inactive: [1] | [2] | [7] | [8] | [10] | [15]

CN(C)C(=O)C(CCN1CCC(O)(c2ccc(Cl)cc2)CC1)(c1ccccc1)c1ccccc1
inactive: [1] | [2] | [9] | [11]
active: [7] 20.9 µM | [19] 20.9 µM | [13] 18.7 µM | [14] 20.9 µM | [16] 18.7 µM

CC(C)(C)C(=O)Oc1ccc(S(=O)(=O)Nc2ccccc2C(=O)NCC(=O)O)cc1
active: [17] 18.7 µM
inactive: [1] | [18] | [2] | [9] | [10] | [20] | [11] | [15]

COC(=O)Nc1nc2ccc(C(=O)c3cccs3)cc2[nH]1
active: [9] 0.001 µM | [10] 0.0042 µM | [11] 0.0017 µM | [12] 0.001 µM | [14] 0.001 µM | [15] 0.001 µM | [16] 0.001 µM | [17] 0.0132 µM
inactive: [1] | [18] | [2]

Nc1c2c(nc3ccccc13)CCCC2
inactive: [1] | [18] | [2] | [8] | [11] | [12] | [15] | [17]

CC[C@@]1(O)C(=O)OCc2c1cc1n(c2=O)Cc2cc3c(CN(C)C)c(O)ccc3nc2-1
active: [19] 0.469 µM | [8] 0.935 µM | [9] 0.264 µM | [10] 2.96 µM | [20] 2.64 µM | [11] 3.72 µM | [12] 1.32 µM | [13] 1.66 µM | [14] 5.26 µM | [15] 0.743 µM | [16] 0.0296 µM | [17] 0.418 µM
inactive: [1] | [2] | [3] | [4] | [5] | [6]
